Experiment [1] is described as follows: A CellTox Green Cytotoxicity Assay to monitor cytotoxicity in HEK293 cells - 32 hour (AID 1224881). Further: nearly all actives have a fitted effect of over 40% in size. Further: potency means the concentration at half of the fitted maximal effect. The settings on record: CellTox Green fluorescence; series mostly up to 76.8 µM. The method, boiled down:
(§1)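 Each value comes from one timepoint of a single continuous run in which HEK293 cells with CellTox Green were exposed to compound for up to 40 h at 37 C, dye fluorescence rising with cell death.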

Experiment [2] is described as follows: A CellTox Green Cytotoxicity Assay to monitor cytotoxicity in HepG2 cells - 0 hour (AID 1224882). Further: nearly all actives have a fitted effect of over 35% in size. The conditions noted are these: CellTox Green fluorescence; series mostly up to 76.8 µM. The method, boiled down:
(§2)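 Continuous culture of HepG2 cells with a membrane-impermeant DNA dye; rising fluorescence marks dead cells. Compound exposure lasted up to 40 h at 37 C, with reads every 8 h from 0 h.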

The nature of experiment [3]: A CellTox Green Cytotoxicity Assay to monitor cytotoxicity in HepG2 cells - 32 hour (AID 1224883). Further: nearly all actives have a fitted effect of over 50% in size. Further: potency means the concentration at half of the fitted maximal effect. The settings on record: CellTox Green fluorescence; series mostly up to 76.8 µM. Put shortly:
as §2

Experiment [4] can be described thus: A CellTox Green Cytotoxicity Assay to monitor cytotoxicity in HEK293 cells - 8 hour (AID 1224884). Further: nearly all actives have a fitted effect of over 35% in size. The conditions noted are these: CellTox Green fluorescence; series mostly up to 76.8 µM. The method, boiled down: as §1
A short description of experiment [5]: qHTS RealTime-Glo MT Cell Viability Assay in HepG2 cells - 16 hour (AID 1224885). Further: nearly all actives have a fitted effect of over 50% in size. The conditions noted are these: RealTime-Glo luminescence; series mostly up to 76.8 µM. Put shortly:
(§3)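 qHTS, HepG2, 600 cells/well, RealTime-Glo (NanoLuc + prosubstrate) added with cells; 5 h preincubation; DMSO compound addition; 37 C; luminescence at 0/8/16/24/32/40 h.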
For orientation: qHTS replaces the single test concentration by a dilution series.

A short description of experiment [6]: qHTS RealTime-Glo MT Cell Viability Assay in HEK293 cells - 24 hour (AID 1224886). Further: nearly all actives have a fitted effect of over 50% in size. Further: potency means the concentration at half of the fitted maximal effect. The settings on record: RealTime-Glo luminescence; series mostly up to 76.8 µM. The method, boiled down: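 Assay medium contained NanoLuc luciferase plus cell-permeant prosubstrate, added with HEK293 cells at 600 cells/well. After 5 h at 37 C/5% CO2 compounds were added; plates stayed at 37 C for 40 h with serial luminescence reads.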

A short description of experiment [7]: qHTS RealTime-Glo MT Cell Viability Assay in HEK293 cells - 8 hour (AID 1224887). Further: top concentration of the series differs between compounds; nearly all actives have a fitted effect of over 50% in size. The conditions noted are these: RealTime-Glo luminescence; series mostly up to 76.8 µM. The method, boiled down: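 qHTS format; HEK293 cells with NanoLuc/prosubstrate reagent, 37 C/5% CO2 for 5 h pre-dosing; compounds 23 nL in DMSO; luminescence at each time point reflects viable cells.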

Experiment [8] in a line: A CellTox Green Cytotoxicity Assay to monitor cytotoxicity in HEK293 cells - 16 hour (AID 1224888). Further: nearly all actives have a fitted effect of over 35% in size. The settings on record: CellTox Green fluorescence; series mostly up to 76.8 µM. Put shortly:
as §1

The nature of experiment [9]: qHTS RealTime-Glo MT Cell Viability Assay in HepG2 cells - 0 hour (AID 1224889). Further: nearly all actives have a fitted effect of over 50% in size. The conditions noted are these: RealTime-Glo luminescence; series mostly up to 76.8 µM. The method, boiled down:
as §3

The nature of experiment [10]: A CellTox Green Cytotoxicity Assay to monitor cytotoxicity in HepG2 cells - 8 hour (AID 1224890). Further: nearly all actives have a fitted effect of over 45% in size. The settings on record: CellTox Green fluorescence; series mostly up to 76.8 µM. The method, boiled down: as §2

Each structure is given as a SMILES string. Records with an inconclusive call do not appear. Calls of active or inactive are those of the source. The call rests on the fitted dose curve; in most records, active means well fitted curve in the direction sought with a large enough effect in the repeat runs; inconclusive means weak or mixed curves; inactive means no such curve, though single readings can be large; an effect the other way counts as inactive or inconclusive.

As to `CC(C)c1cccc(C(C)C)c1NC(=O)NS(=O)(=O)c1cc(C(C)(C)O)co1`, the Potency entry in experiment [1], in experiment [2], in [3], in experiment [4], in [5] and in experiment [6] was “inactive” each time. Also, the Potency result in [7], in experiment [8], in experiment [9] and in [10] was “inactive” throughout.
For the compound `CC[C@H](C)[C@@H](C(=O)O)n1sc2ccccc2c1=O`, the Potency result in [1], in experiment [2], in experiment [3], in [4], in experiment [5] and in experiment [6] was “inactive” throughout. The Potency result in experiment [7], in [8], in experiment [9] and in [10] was “inactive” each time.
In the case of `CCOc1ccc(NC(=O)CC(C)=O)cc1`, the Potency result in [1], in experiment [2], in experiment [3], in [4], in [5] and in [6] was “inactive” in each case. For the same compound, the Potency result in experiment [7], in experiment [8], in experiment [9] and in experiment [10] was “inactive” each time.
For the compound `CN(C)C/C=C(/c1ccc(Br)cc1)c1cccnc1`, the Potency entry in experiment [1], in [2], in [3], in experiment [4], in experiment [5] and in experiment [6] was “inactive” each time. Also, the Potency result in experiment [7], in experiment [8], in experiment [9] and in [10] was “inactive” each time.
In the case of `CC[C@]12CCCN3CCc4c(n(c5ccccc45)C(=O)C1)[C@@H]32`, the Potency entry in [1], in experiment [2], in experiment [4], in experiment [5], in [8] and in [9] was “inactive” in each case. In addition, the Potency was 6.74 µM (active) in experiment [3] and 4.77 µM (active) in [6].
With `O=C(O)COC(=O)Cc1ccccc1Nc1c(Cl)cccc1Cl`, the Potency entry in [1], in experiment [2], in [3], in experiment [4], in experiment [5] and in [6] was “inactive” throughout. For the same compound, the Potency result in experiment [8], in experiment [9] and in experiment [10] was “inactive” in each case.
On to `COc1ccc(C(C)=O)cc1`, for which the Potency entry in [1], in [2], in experiment [3], in [4], in experiment [5] and in experiment [6] was “inactive” throughout. Moreover, the Potency result in experiment [7], in experiment [8], in experiment [9] and in [10] was “inactive” in each case.
For `O=S(=O)(O)c1ccc(O)c2ncccc12`, the Potency entry in experiment [1], in experiment [2], in [3], in experiment [4], in experiment [5] and in experiment [6] was “inactive” throughout. Besides, the Potency result in experiment [8], in experiment [9] and in experiment [10] was “inactive” throughout.
As for `CC(C(=O)O)c1ccc(C(=O)c2ccccc2)s1` (stereo not drawn), the Potency result in experiment [1], in experiment [2], in experiment [3], in experiment [4], in experiment [5] and in experiment [6] was “inactive” each time. In addition, the Potency entry in experiment [8], in [9] and in [10] was “inactive” each time.
Take `NCCCN(CCO)CCO`: the Potency entry in experiment [1], in experiment [2], in [3], in experiment [4], in experiment [5] and in experiment [6] was “inactive” each time. The Potency result in experiment [7], in experiment [8], in experiment [9] and in experiment [10] was “inactive” each time.
With `O=C(Cl)c1ccc([N+](=O)[O-])cc1`, the Potency entry in experiment [1], in experiment [2], in [3], in experiment [4], in [5] and in [6] was “inactive” each time. Besides, the Potency result in [7], in experiment [8], in [9] and in experiment [10] was “inactive” each time.
For `CCCCCCCCC(CO)CCCCCC` (stereo not drawn), the Potency entry in experiment [1], in experiment [2], in experiment [3], in [4], in experiment [5] and in experiment [6] was “inactive” each time. The Potency entry in experiment [8], in experiment [9] and in [10] was “inactive” throughout.
For `O=C=NC1CCC(CC2CCC(N=C=O)CC2)CC1` (stereo not drawn), the Potency in experiment [1] was 54.9 µM (active). Also, the Potency entry in experiment [2], in experiment [3], in experiment [4], in experiment [5], in experiment [6] and in [8] was “inactive” each time. For the same compound, the Potency entry in [9] and in experiment [10] was “inactive” throughout.
For the compound `COc1ccccc1OC(=O)Oc1ccccc1OC`, the Potency result in experiment [1], in [2], in experiment [3], in experiment [4], in experiment [5] and in experiment [6] was “inactive” in each case. The Potency result in [8], in [9] and in experiment [10] was “inactive” throughout.
Consider `CCCCCCCCN(C)C`, for which the Potency result in experiment [1], in experiment [2], in experiment [3], in experiment [4], in [5] and in experiment [6] was “inactive” throughout. Moreover, the Potency entry in experiment [7], in experiment [8], in experiment [9] and in experiment [10] was “inactive” in each case.
As to `CC(=O)/C=C/C1C(C)=CCCC1(C)C` (stereo not drawn), the Potency entry in [1], in experiment [2], in experiment [3], in experiment [4], in experiment [5] and in experiment [6] was “inactive” throughout. In addition, the Potency entry in experiment [7], in [8], in [9] and in experiment [10] was “inactive” each time.
As for `C=CCCCCCC`, the Potency entry in [1], in experiment [2], in [3], in [4], in experiment [5] and in [6] was “inactive” throughout. In addition, the Potency result in [7], in experiment [8], in experiment [9] and in [10] was “inactive” in each case.
Consider `CC(=O)c1c(C)c([N+](=O)[O-])c(C(C)(C)C)c([N+](=O)[O-])c1C`, for which the Potency result in experiment [1], in [2], in experiment [3], in experiment [4], in experiment [5] and in experiment [6] was “inactive” throughout. The Potency result in [7], in experiment [8], in experiment [9] and in experiment [10] was “inactive” each time.
As for `O=C1Nc2cc(Cl)ccc2Oc2ccccc21`, the Potency result in experiment [1], in [2], in experiment [3], in experiment [4], in experiment [5] and in [6] was “inactive” throughout. In addition, the Potency result in experiment [7], in experiment [8], in experiment [9] and in experiment [10] was “inactive” throughout.
`Nc1cnn([C@@H]2O[C@H](CO)[C@@H](O)[C@H]2O)c(=O)n1`: the Potency result in experiment [1], in [2], in [3], in [4], in experiment [5] and in [6] was “inactive” each time. Also, the Potency entry in [7], in experiment [8], in experiment [9] and in [10] was “inactive” in each case.
With `CN1CCC(=C2c3ccccc3C=Cc3ccccc32)CC1`, the Potency entry in experiment [1], in [2], in [4], in [5], in [6] and in experiment [7] was “inactive” each time. Besides, the Potency entry in experiment [8] and in experiment [10] was “inactive” in each case. Further, the Potency in [3] was 26.8 µM (active).
Turning to `O=CNc1ccccc1`, the Potency result in experiment [1], in [2], in experiment [3], in experiment [4], in experiment [5] and in experiment [6] was “inactive” in each case. For the same compound, the Potency result in experiment [7], in experiment [8], in experiment [9] and in [10] was “inactive” each time.
In the case of `COC(Cc1ccccc1)OC`, the Potency entry in [1], in [2], in [3], in [4], in experiment [5] and in [6] was “inactive” in each case. Moreover, the Potency entry in [7], in [8], in [9] and in experiment [10] was “inactive” each time.
Take `S=C(S)NCCNC(=S)S`: the Potency entry in experiment [1], in [2], in [3], in experiment [4], in [5] and in experiment [6] was “inactive” in each case. Also, the Potency entry in experiment [7], in experiment [8], in experiment [9] and in experiment [10] was “inactive” each time.
Take `CCCCCC(CO)CCC` (stereo not drawn): the Potency result in [1], in experiment [2], in experiment [3], in experiment [4], in experiment [5] and in [6] was “inactive” each time. The Potency result in experiment [7], in [8], in experiment [9] and in [10] was “inactive” each time.
Take `Cc1nc2ccccc2n1Cc1ccc(Cl)cc1`: the Potency result in experiment [1], in experiment [2], in experiment [3], in experiment [4], in [5] and in experiment [8] was “inactive” throughout. The Potency result in [9] and in experiment [10] was “inactive” throughout. In [6], the Potency is 1.9 µM (active).
`CCCCCCCCCCCCC(=O)O`: the Potency entry in experiment [1], in experiment [2], in experiment [3], in experiment [4], in [6] and in experiment [7] was “inactive” in each case. In addition, the Potency result in [8], in experiment [9] and in experiment [10] was “inactive” throughout.
For the compound `NCCCOCCOCCOCCCN`, the Potency entry in experiment [1], in experiment [2], in experiment [3], in experiment [4], in experiment [5] and in experiment [6] was “inactive” throughout. The Potency entry in experiment [8], in experiment [9] and in experiment [10] was “inactive” in each case.

The values are drawn from PubChem BioAssay (Tox21).
